# Screening results (PubChem)
# Giardia FBPA inh: inhibitors of Giardia lamblia fructose-1,6-bisphosphate aldolase; A8B2U2; purified Giardia FBPA; Potency, µM (highest dose often 59.6 µM), without a hit: at the highest dose activity, negative = inhibition, most hits filed as inhibitors; 290,000 tested, 0.71% active; AID 2451; also: potency is read from the fitted curve at half-maximal effect; % is scaled to controls: 0 for no effect and ±100 for the full control effect; nearly all actives have a fitted effect of over 55% in size
# Target sequence (A8B2U2 whole entry, looked up): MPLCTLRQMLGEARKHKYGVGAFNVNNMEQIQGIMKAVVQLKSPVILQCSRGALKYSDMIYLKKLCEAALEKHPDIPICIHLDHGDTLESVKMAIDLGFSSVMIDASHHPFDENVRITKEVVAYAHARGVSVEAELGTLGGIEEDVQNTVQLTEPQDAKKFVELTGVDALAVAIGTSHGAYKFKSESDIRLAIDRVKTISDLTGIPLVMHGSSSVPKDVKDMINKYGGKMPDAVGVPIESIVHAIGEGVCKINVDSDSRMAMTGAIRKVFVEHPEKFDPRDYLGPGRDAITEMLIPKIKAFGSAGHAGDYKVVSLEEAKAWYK
#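 40 nM FBPA preincubated 10 min at RT with compound (up to 57.5 uM final), then substrate plus GAPDH/TPI/NAD/arsenate coupling and diaphorase/resazurin added. Fluorescence read after 20 min at RT, 525/598 nm.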
# RE007 growth inh: less growth of the S. pombe RE007 Vpr strain; S. pombe RE007 Vpr strain, BacTiter-Glo ATP luminescence, 24 h; Potency, µM (titrated, usually from 92.2 µM), for inactives: top-dose activity change, negative = less growth, actives largely listed as inhibitors; 360,000 tested, 0.21% active; active = well fitted falling curve with a large enough effect; inconclusive = small, poorly fitted or top-dose-only effect; inactive = no such curve, though single readings can be large or run the other way; also: potency is read from the fitted curve at half-maximal effect; % is scaled to controls: 0 for no effect and ±100 for the full control effect; nearly all actives have a fitted effect of over 50% in size
#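 Fission yeast RE007 carrying one integrated HIV-1 vpr copy, seeded at OD 0.01 in PMG+AL medium with 23 nL pinned compound. Grown 24 h at 30 degrees; viability read by BacTiter-Glo luminescence after 5 min.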
# LmPK inhibitor: LmPK (Leishmania mexicana) enzyme inhibition; Q27686; purified LmPK, Kinase-Glo ATP luminescence, 1 h; Potency, µM (titrated, usually from 57.5 µM), without a hit: at the top dose activity change, negative = inhibition, hits mostly inhibitors; 290,000 tested, 0.37% active; also: potency is read from the fitted curve at half-maximal effect; % is scaled to controls: 0 for no effect and ±100 for the full control effect
#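 Purified LmPK (0.1 nM) converted ADP (0.1 mM) to ATP with PEP (0.5 mM) in imidazole buffer pH 7.2 with KCl and MgCl2, 1 h at room temperature. ATP was read by Kinase-Glo luminescence; data normalized to uninhibited and no-enzyme controls.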
# Cycloheximide cs: affects cycloheximide protein synthesis inhibition readout, counter-screen | 300,000 tested, 12% active | cell reporter, cycloheximide protein synthesis inhibition counterscreen | max response, % | AID 2314; in the data active = max response mostly above about 13%, no sharp cut-off; inactive = mostly below about 14%; also: read at 38.3 µM for the half of the compounds with a filed dose; 0% is about no effect
# Shiga inhibitor: blocks Shiga toxin action in Vero cells; Vero cells, Shiga toxin protein synthesis inhibition reporter; inhibition, % at 38.7 µM; 290,000 tested, 9.2% active; AID 2315; in the data active = inhibition mostly above about 28%, no sharp cut-off; inactive = mostly below about 43%; also: 0% is about no effect
# Tb PYK inh: blocks Trypanosoma brucei pyruvate kinase. Q57TT1. TbPYK enzyme, Kinase-Glo Plus ATP luminescence, 45 min. Potency, µM (doses to about 76.8 µM), inactives show at the highest dose activity, negative = inhibition, actives largely listed as inhibitors. 410,000 tested, 0.12% active. AID 624173; also: potency is read from the fitted curve at half-maximal effect; % is scaled to controls: 0 for no effect and ±100 for the full control effect; nearly all actives have a fitted effect of over 50% in size
#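 Screened from lowest to highest concentration, compounds were pinned into TbPYK/substrate mixtures, and ADP (130 uM final) was added. Plates sat at room temperature for 45 min prior to Kinase-Glo Plus detection by luminescence.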
# An asterisk follows results filed as active; i = inactive; u = inconclusive; x = not tested or not shown; [ ] = remark or other dose. Many of the other results were omitted from the sample, so hits are more common in it than they were. Unless noted, calls follow the shape of the dose curve; as a rule, active = well fitted curve in the direction sought with a large enough effect; inconclusive = small, poorly fitted or top-dose-only effect, or another doubt; inactive = no such curve, though single readings can be large; an effect the other way counts as inactive or inconclusive.
SMILES,Giardia FBPA inh,RE007 growth inh,LmPK inhibitor,Cycloheximide cs,Shiga inhibitor,Tb PYK inh
COc1cccc(Cn2c(=O)c(C)nc3cnc(OCc4ccccc4)nc32)c1,2.5%,x,x,x,x,5.5%
COc1ccccc1N=C1NC(=O)/C(=C/c2ccc(N(C)C)cc2)S1,0.0%,4.7%,-3.1%,40.8*,56.1*,-2.2%
CC1(C)Cc2nc3oc4c(=O)n(CC(=O)Nc5ccccc5)cnc4c3cc2CO1,-1.4%,0.8%,4.1%,3.3,-10.0,0.6%
CCCOc1ccc(-c2csc3ncn(Cc4ccc(C(=O)O)cc4)c(=O)c23)cc1,24.4%,1.8%,-1.4%,-2.9,-12.1,4.3%
O=C(CC1N=C2c3ccccc3N=C(SCC(=O)Nc3ccc(F)cc3)N2C1=O)NCc1ccco1 (configuration not stated),x,x,x,x,x,0.5%
Cc1nc(NCc2ccccc2)c2nc(-c3ccccc3)n(CCN3CCCC3)c2n1,8.7%,x,x,x,x,x
O=C(NN=C1CCCCCC1)c1ccc(Cl)s1,-7.3%,4.5%,4.1%,9.7,12.2,3.2%
O=[N+]([O-])c1ccc(-c2[se]c3ccccc3c2I)cc1,-0.4%,x,x,33.4,i,x
CCOc1ncccc1C(=O)OCC(=O)c1ccccc1,2.9%,-8.2%,u,2.2,-4.1,-3.8%
N/C(=N\OC(=O)CCCOc1ccc(Cl)cc1Cl)c1ccccn1,-3.3%,-29.1%,-7.8%,4.9,4.5,-0.6%
Nc1cc(N)nc(SCc2ccccc2)n1,1.0%,-2.6%,-0.5%,40.8*,53.2*,2.2%
Cc1cc(C(=O)OCc2nc3ccccc3s2)c(C)o1,14.8%,-17.5%,-4.5%,52.7*,105.2*,-6.9%
O=C(CSc1nc(=O)n(Cc2ccco2)c2c1CCC2)Nc1ccccc1C(F)(F)F,x,x,x,x,x,0.0%
O=C(Nc1ccc2c(c1)OCO2)Nc1ccc(F)cc1F,-1.6%,-0.6%,-6.4%,65.0*,86.7*,-2.4%
COC(=O)c1ccc(OC(=O)c2ccco2)cc1,2.8%,2.7%,-2.7%,0.9,-9.3,-1.0%
O=C(OCC(=O)N1CCCC1)c1ccccc1O,5.4%,-14.0%,-8.8%,53.6*,103.1*,-1.1%
Cc1cccc(CSc2nc3c(cc2C#N)CCC3)c1,6.3%,-18.9%,4.1%,-3.5,-2.4,0.0%
COc1ccc(NC(=O)N2CCCc3ccccc32)cc1,-6.2%,-9.8%,-6.4%,17.7*,121.6*,-3.7%
Cc1ccc(SCCN2CCC(C(C)(C)C)CCC2=O)cc1 (configuration not stated),10.8%,-7.9%,11.6%,25.4*,42.1*,1.9%
Cc1ccc(S(=O)(=O)/N=C2\C=C(Nc3cccc(C(=O)O)c3)C(=O)c3ccccc32)c(C)c1,u,-4.0%,-22.5%,24.5*,63.9*,-20.9%
O=C(NCc1ccco1)c1ccc2c(c1)N(Cc1ccc(F)cc1)C(=O)c1ccccc1S2(=O)=O,x,x,x,x,x,0.6%
COc1ccc(/C=C2\SC(=O)N(CCNC(=O)CCS(=O)(=O)c3ccc(C)cc3)C2=O)cc1,3.4%,-2.6%,-3.5%,70.3*,110.4*,-19.1%
O=C(O)CCn1c(SCc2ccccc2)nc2ccccc21,5.8%,7.3%,-5.1%,8.8,22.9*,2.2%
COc1ccc(/C=C/C(=O)Nc2ccccc2C(=O)N2CCCC2)cc1,2.0%,-19.2%[3.69 µM],-6.8%,24.2,52.5*,x
N#C/C(=C\c1ccc(OCc2ccc(C(=O)O)cc2)cc1)C(=O)N1CCOCC1,9.8%,5.9%,-2.0%,98.5*,179.1*,-2.8%
SMILES,Giardia FBPA inh,RE007 growth inh,LmPK inhibitor,Cycloheximide cs,Shiga inhibitor,Tb PYK inh
NC(=O)C1CCN(C(=O)Cn2c(-c3cccs3)cc3ccccc32)CC1,x,x,x,x,x,-27.1%
C=CCNc1nc(Nc2ccc(OC)cc2OC)nc(OCC)n1,-4.4%,3.6%,0.9%,-3.7,4.5,1.2%
O=C(Cn1c(=O)n(CCCS(=O)(=O)C2CCCCC2)c(=O)c2ccccc21)Nc1ccc(F)c(Cl)c1,x,x,x,x,x,4.0%
Cn1c(CNc2ccccc2O)nc2ccccc21,-26.9%,u,1.2%,23.4*,75.7*,-22.9%
O=C(Nc1cccc(-c2cn3ccccc3n2)c1)c1cc2ccccc2oc1=O,1.6%,-6.0%,-5.3%,59.3*,71.4*,-32.4%
Cc1cc(NC(=O)/C=C/c2ccc(Cl)cc2)no1,4.4%,-17.5%,-0.2%,23.4*,72.7*,-3.8%
CCOc1ccc(NC(=O)c2ccc3nccnc3c2)cc1,-11.1%,8.1%,-2.5%,51.7*,62.5,2.2%
c1ccc(CN2CCN(c3nc4ccccc4s3)CC2)cc1,14.6%,-10.2%,0.9%,53.2*,96.1*,-2.5%
Cc1nnc(NC(=O)c2ccncc2)s1,0.7%,19.4%,2.7%,-3.1,-7.7,-0.5%
COc1ccc(CCNC(=O)c2[nH]c(C)c(C(C)=O)c2C)cc1,5.5%,-3.7%,1.7%,-4.0,-18.6,1.2%
CCOc1c(Cl)cc(CNCc2ccccn2)cc1OC,-8.8%,-5.2%,0.6%,14.2,32.3,0.6%
Cc1nccc(-c2cccc(N/N=C(\C#N)C(=O)c3ccccc3)c2)n1,-3.0%,3.7%,-0.6%,-3.4,-8.3,0.6%
COc1ccc(OC)c(C2CC(=O)Nc3c2c(=O)[nH]c2nc4ccccc4n32)c1 (configuration not stated),x,x,x,x,x,3.9%
COc1ccc(-c2n[nH]c(=S)n2Cc2ccccc2)cc1,6.0%,-12.4%,u,-3.4,-0.5,u
CC(C)C1Oc2ccccc2C(=O)N(CC(=O)c2ccc3c(c2)OCCO3)C1=O (configuration not stated),x,-6.8%,3.1%,47.4*,91.5*,3.4%
COc1cccc(CNC(=O)C(=O)NCC(c2cccs2)S(=O)(=O)c2cccs2)c1 (configuration not stated),x,x,x,x,x,-1.4%
CCOc1ccc(-c2nonc2NC(=O)c2oc3ccc(Cl)cc3c2C)cc1,x,x,x,x,x,-0.5%
Cc1c(/C=C/C(=O)c2cccs2)cnn1C,-18.9%,u,-29.8%,33.4*,95.6*,u
O=C(Nc1cccc(-c2nc3ccccc3s2)c1)c1cccs1,-0.4%,-1.9%,1.6%,11.7,10.4,0.5%
O=C(NC(=S)Nc1cnc2ccccc2c1)c1ccccc1,u,-11.1%,-11.9%,47.5*,62.8*,-23.8%
Cc1ccc(Cl)cc1N1CCN(C(=O)c2ccc3nc(N4CCC(C)CC4)sc3c2)CC1,x,x,x,x,x,-11.6%
CN1C/C(=C\c2ccc(N3CCOCC3)cc2)C(=O)/C(=C/c2ccc(N3CCOCC3)cc2)C1,-29.2%,0.3%,3.1%,6.2,-1.3,-2.6%
C=CCn1cccc(C(=O)Nc2cc(OC)ccc2OC)c1=O,-3.5%,-5.5%,-2.8%,16.2,17.8,4.3%
